Results: PubChem BioAssay AID1851 (National Center for Advancing Translational Sciences (NCATS), 2009)
Screen size: about 16,000 compounds; about 5,700 (36%) were called active. Not shown: some 24% with an inconclusive outcome. The list shows a part of the results. A number with no mark means an inactive call. Calls come from the whole dose curve; as a rule, active = well fitted curve in the direction sought with a large enough effect; inconclusive = small, poorly fitted or top-dose-only effect, or effect the other way; inactive = no such curve, though single readings can be large or run the other way.

What follows are molecules tested against Cytochrome P450 1A2 (Homo sapiens) (UniProt P05177) (assay: Cytochrome panel assay with activity outcomes). Conditions: recombinant CYP, pro-luciferin dealkylation, luminescence, p450-cyp1a2; series mostly up to 57.1 µM; activity, negative = inhibition: at the top concentration.
% is set by controls: 0 for no effect and ±100 for the full control effect.

Chain of Cytochrome P450 1A2 (Homo sapiens) (P05177 whole entry, looked up): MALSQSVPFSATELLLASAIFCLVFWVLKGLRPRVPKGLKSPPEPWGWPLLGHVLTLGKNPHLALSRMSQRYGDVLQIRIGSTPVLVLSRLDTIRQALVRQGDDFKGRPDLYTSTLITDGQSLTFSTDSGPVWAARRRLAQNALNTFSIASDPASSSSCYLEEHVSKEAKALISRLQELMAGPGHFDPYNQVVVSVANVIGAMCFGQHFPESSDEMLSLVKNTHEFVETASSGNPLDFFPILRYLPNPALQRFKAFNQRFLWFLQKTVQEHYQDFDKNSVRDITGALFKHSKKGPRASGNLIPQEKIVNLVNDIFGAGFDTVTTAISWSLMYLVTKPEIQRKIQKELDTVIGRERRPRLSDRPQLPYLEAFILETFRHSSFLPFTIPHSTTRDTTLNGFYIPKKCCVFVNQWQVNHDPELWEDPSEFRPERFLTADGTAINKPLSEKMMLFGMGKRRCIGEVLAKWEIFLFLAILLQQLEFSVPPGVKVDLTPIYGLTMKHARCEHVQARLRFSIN

Row | SMILES | AC50 | activity, negative = inhibition
1 | Cc1ccccc1C(=O)NNC(=O)c1ccc(F)cc1 | – | 2.52%
2 | CC1(C)CC(=O)C(C=NCCN2CCN(C(=S)Nc3ccc(F)cc3)CC2)=C(O)C1 | – | -8.42%
3 | O=C1[C@H]2[C@H]3[C@H](O)[C@H](O)C/C(=N/OC[C@@H](O)COCc4ccco4)[C@H]3CC[C@@H]2C(=O)N1Cc1ccccc1 | – | -10.7% [at 11.4 µM]
4 | c1ccc2sc(SCCSc3nc4ccccc4s3)nc2c1 | 794 nM (active) | –
5 | CC(C)Nc1nc(NC(C)(C)C)nc(Oc2ccc(=O)n(-c3ccccc3)n2)n1 | – | -25.1%
6 | COCCNc1nc(-c2ccccc2C(F)(F)F)nc2ccccc12 | 1260 nM (active) | –
7 | Cc1ccc(-n2nnnc2SCC(=O)NNC(=O)c2ccco2)c(C)c1 | – | -8.95%
8 | Cc1cnc(CNc2ncnc3ccc(-c4ccccc4C(F)(F)F)cc23)cn1 | 12600 nM (active) | –
9 | Cc1ccc(Oc2ccccc2/C=C2\SC(=O)N(C)C2=O)cc1 | 3160 nM (active) | –
10 | Cc1cccc(N(C)S(=O)(=O)c2ccc3[nH]c(=O)c(=O)[nH]c3c2)c1 | – | -4.96%
11 | c1cc2c(cc1C(N1CCNCC1)N1CCNCC1)OCO2 | – | -3.03% [at 2.29 µM]
12 | Cn1ncc(Cl)c1C(=O)Nc1cccnc1 | 3550 nM (active) | –
13 | Nc1ncc(-c2ccccc2)n1CC1CCCO1 (configuration not stated) | 15800 nM (active) | –
14 | CN1CCN(c2ncnc3ccc(-c4cccc(C#N)c4)cc23)CC1 | 1260 nM (active) | –
15 | CN1CCN(NC(=O)c2cccc(F)c2)CC1 | – | -1.53%
16 | C/C=C\C1=C(CO)[C@H](O)[C@H]2O[C@H]2[C@H]1O | – | -3.7% [at 11.4 µM]
17 | Cc1ccc(NNS(=O)(=O)c2ccc(C)cc2)cc1 | 2820 nM (active) | –
18 | COc1ccc2[nH]cc(CCNc3ncnc4ccc(-c5cccc(C#N)c5)cc34)c2c1 | 2510 nM (active) | –
19 | C[C@@H]1C(=O)N(C)C(=O)c2nc[nH]c21 | – | -19.5%
20 | Cc1ccc(NCCC(=O)c2ccc(Cl)c(Cl)c2)cc1 | 1260 nM (active) | –
21 | C=CCSc1ncccc1C(=O)NCc1ccc(C)cc1 | 794 nM (active) | –
22 | Cc1ccc(CCN2CC(C(=O)NCCCN(C)Cc3ccccc3)CC2=O)cc1 (configuration not stated) | – | -2.15%
23 | COc1ccc2c(c1OC)C(=O)N(C(C)C(=O)O)C2=O (configuration not stated) | – | 4.35%
24 | C/C(=N\NC(N)=O)c1ccc(Cl)cc1 | 3160 nM (active) | –

Row | SMILES | AC50 | activity, negative = inhibition
25 | COc1cccc(C(=O)NNC2=CC(=O)CC(C)(C)C2)c1 | – | 1.45%
26 | S=c1[nH]nc(CCc2ccccc2)n1Cc1ccccc1 | 25100 nM (active) | –
27 | NC(=O)CSc1nc2sc(-c3ccccc3)cc2c(=O)n1N | 5010 nM (active) | –
28 | COc1cccc(-c2cc(C(F)(F)F)n3ncc(S(=O)(=O)c4ccccc4)c3n2)c1 | – | -19.7%
29 | COc1ccc(/C(O)=C(\C#N)c2nc3ccccc3n2C)cc1OC | 5010 nM (active) | –
30 | C[C@@H]1/C=C\CC(=O)OC[C@H](C)C(=O)N[C@@H](C)C(=O)OC1 | – | -0.299% [at 11.4 µM]
31 | Nc1nc(-c2cccc([N+](=O)[O-])c2)cc(-c2cc(-c3cccc([N+](=O)[O-])c3)nc(N)n2)n1 | – | 0.313% [at 2.29 µM]
32 | O=C(/C=C/c1cc2c(cc1Br)OCO2)NCc1ccc(Cl)cc1 | 1580 nM (active) | –
33 | COc1ccc(Oc2ncc3nc(-c4cccs4)c(=O)n(Cc4cccc(OC)c4)c3n2)cc1 | – | -16.1%
34 | Cc1cccc(C)c1NC(=O)c1cc2c(=O)c3ccccc3oc2nc1C(F)(F)F | – | -28.1%
35 | CN(C)Cc1ccccc1-c1nc(NCc2cccs2)c2ccccc2n1 | 1000 nM (active) | –
36 | CC1CCN(C(=O)C2CCN(S(=O)(=O)c3cccc4nonc34)CC2)CC1 | – | -0.137%
37 | Cn1c(=O)c(-c2cc(F)cc(F)c2)nc2cncnc21 | 631 nM (active) | –
38 | CCCN(/C=N/c1sc2c(c1C#N)CCCCC2)CCC | 14100 nM (active) | –
39 | CCCC(=O)Nc1ccc2nc(SCC(=O)Nc3ccc(N4CCOCC4)c(Cl)c3)sc2c1 | – | -10.2%
40 | COc1ccccc1C(=O)NCCn1cc(SCC(=O)Nc2nnc(C)s2)c2ccccc21 | 12600 nM (active) | –
41 | COc1ncc2nc(-c3ccc(F)cc3)c(=O)n(CCc3ccccc3)c2n1 | 398 nM (active) | –
42 | COc1ccc2ccccc2c1/C=C\C(=O)c1ccccc1 | 3160 nM (active) | –
43 | CCOC(=O)Cn1nnc2c(sc3nc4c(c(-c5ccc(Cl)cc5)c32)CCC4)c1=O | 3160 nM (active) | –
44 | O=C1CC(=O)C(n2cncn2)C(c2cccc(Cl)c2)C1 (configuration not stated) | inactive | –
45 | CCn1ncc(/C=C/C(=O)NCc2cn(C)nc2C)c1C | – | 2.23%
46 | CCNc1ncc2nc(C)c(=O)n(Cc3cccs3)c2n1 | 2000 nM (active) | –
47 | COc1cccc(-c2ccc3ncnc(NC4CC4)c3c2)c1 | 200 nM (active) | –
